Measurements taken from PubChem BioAssay.
Inconclusive results are not listed. Activity calls are given as the source filed them.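 Rule for the calls, unless noted: active = viability at or below 10% of carrier control in both of two separate runs; inconclusive = viability at or below 10% in only one of the two runs; inactive = the rest.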

Key:
[1] = Her2 expression decrease, cell viability multiplex – SKBR3 breast tumor cells, AlphaScreen, ATP viability, primary screen (AID 461;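 active = Her2 level under about 52% in both replicate screens, with viability over 70% of control, limit read from the data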;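 for Her2 level: lower value means less Her2 protein in the cells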;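 for viability: percent of carrier control wells set as 100% viability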); conditions: SKBR3 Her2 protein level, 18-24 h, measured here: SKBR3 viability, ATP luminescence, at 10 µM
[2] = target: Receptor tyrosine-protein kinase erbB-2 (Homo sapiens) (UniProt P04626); test: as above; conditions: 18-24 h, at 10 µM, stronger effect = lower value
Receptor tyrosine-protein kinase erbB-2 (Homo sapiens), sequence (P04626 whole entry, looked up): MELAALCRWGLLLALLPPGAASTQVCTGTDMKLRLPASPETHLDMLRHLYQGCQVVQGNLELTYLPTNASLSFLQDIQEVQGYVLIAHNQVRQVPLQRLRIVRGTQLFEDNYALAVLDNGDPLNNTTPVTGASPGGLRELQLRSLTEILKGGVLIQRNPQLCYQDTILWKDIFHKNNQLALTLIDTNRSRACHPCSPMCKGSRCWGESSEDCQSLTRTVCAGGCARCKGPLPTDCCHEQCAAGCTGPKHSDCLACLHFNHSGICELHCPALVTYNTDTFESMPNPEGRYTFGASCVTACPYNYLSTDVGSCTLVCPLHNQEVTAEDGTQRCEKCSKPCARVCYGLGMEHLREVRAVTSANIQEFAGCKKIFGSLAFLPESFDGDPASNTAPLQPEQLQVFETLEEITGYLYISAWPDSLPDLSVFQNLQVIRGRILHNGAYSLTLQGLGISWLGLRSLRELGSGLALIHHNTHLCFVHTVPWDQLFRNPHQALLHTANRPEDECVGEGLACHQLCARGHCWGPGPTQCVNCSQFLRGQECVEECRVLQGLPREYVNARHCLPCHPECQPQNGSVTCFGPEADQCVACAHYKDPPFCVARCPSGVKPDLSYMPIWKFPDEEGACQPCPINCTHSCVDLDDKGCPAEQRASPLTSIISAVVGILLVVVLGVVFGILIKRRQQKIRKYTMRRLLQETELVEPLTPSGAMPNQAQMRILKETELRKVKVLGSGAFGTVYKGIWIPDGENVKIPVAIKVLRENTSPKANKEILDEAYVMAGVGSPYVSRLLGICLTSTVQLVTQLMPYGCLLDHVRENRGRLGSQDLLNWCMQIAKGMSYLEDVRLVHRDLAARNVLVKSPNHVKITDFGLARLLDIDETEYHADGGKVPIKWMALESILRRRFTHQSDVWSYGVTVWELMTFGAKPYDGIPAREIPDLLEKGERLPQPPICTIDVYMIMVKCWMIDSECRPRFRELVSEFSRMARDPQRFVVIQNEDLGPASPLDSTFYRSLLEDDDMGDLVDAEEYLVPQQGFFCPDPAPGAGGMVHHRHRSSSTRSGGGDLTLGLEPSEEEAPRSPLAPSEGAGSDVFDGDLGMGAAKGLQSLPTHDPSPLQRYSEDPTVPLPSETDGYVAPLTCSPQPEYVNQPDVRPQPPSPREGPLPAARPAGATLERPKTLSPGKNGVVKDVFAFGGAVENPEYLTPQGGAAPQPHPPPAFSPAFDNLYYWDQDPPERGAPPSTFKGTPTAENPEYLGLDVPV

[3] = reduced viability of SK-BR-3 breast cancer cells – cell-based, 24 h, human, pilot screen (AID 572); conditions: SK-BR-3 viability, CellTiter-Glo luminescence, at 10 µM, stronger effect = lower value;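 note: compound exposure lasted between 18 and 24 h rather than exactly 24 h; 100% = carrier-treated control wells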
[4] = HUVEC growth inhibition – cell-based, human, primary screen (AID 575;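 active = viability at or below 30% in both replicate assays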;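 note: 100% = median of untreated cell wells with 0.1% DMSO on each plate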); conditions: HUVEC proliferation, CellTiter-Glo luminescence, 72 h; at 10 µM; stronger effect = lower value
[5] = H69AR cell proliferation blockers – human, duplicate replicates, primary screen (AID 580;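 active = viability at or under a set limit in both replicates, limit being median viability minus 3 SD, cut at about 48% in these data, passing the limit was not always enough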;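 note: 100% = mean luminescence of untreated wells and 0% = no signal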); conditions: H69AR lung tumor cells viability, ATP luminescence, 72 h; at 10 µM; stronger effect = lower value
[6] = MRP1 drug-resistance reversers in H69AR cells – cell-based, doxorubicin co-treatment, pilot screen (AID 601;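 active = viability loss from added drug above about 55%, and viability with drug at most 40%, in both replicates, limit read from the data, passing the limit was not always enough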); conditions: CellTiter-Glo, 72 h, at 10 µM; for differential viability (reversal): stronger effect = higher value
[7] = yeast transport mutant growth inhibition pilot in 384-well plates, post-Golgi transport modulator project (AID 636; in the data active = inhibition above about 31%); conditions: absorbance 615 nm, about 18 h, stronger effect = higher value
[8] = growth suppression of yeast trafficking mutant, preliminary HTS, modulators of trafficking downstream of Golgi apparatus project, 1536-format plate, OD 615 nm (AID 637; in the data active = inhibition above about 30%); conditions: yeast transport mutant growth, absorbance 615 nm, 18 h; stronger effect = higher value
[9] = S. cerevisiae growth inhibition in permissive medium (OD615), pilot counter-assay for S. cerevisiae lifespan shortening project, permissive growth control (AID 705;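 active = growth inhibition above 25% in both replicates, a cutoff set 3 SD above the mean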); conditions: OD615, 24 h, at 10 µM, stronger effect = higher value
[10] = S. cerevisiae growth inhibition in restrictive medium, OD615, pilot screen, restrictive growth control, yeast lifespan reduction project (AID 706;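 active = growth inhibition above a set limit, 3 SD over mean compound inhibition, in both replicates, cut at about 43% in these data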;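 note: modified DeaD lifespan yeast strain shifted to restrictive glucose medium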); conditions: OD615, 48 h, at 10 µM, stronger effect = higher value
[11] = doxorubicin toxicity protection in MRP-1 cells – H69AR cells, CellTiter-Glo, duplicate, MRP-1 activator project, pilot screen (AID 807;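 active = viability increase at or above a cutoff of the median across tested compounds plus 3 SD, cut at about 8.5% in these data, passing the limit was not always enough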;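 note: compound pretreatment 18-22 h then 72 h combined with doxorubicin; 0% = doxorubicin alone and 100% = vehicle without doxorubicin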); conditions: H69AR viability with doxorubicin, CellTiter-Glo luminescence; at 10 µM; stronger effect = higher value
[12] = viability of HCT116 without oncogenic beta-catenin – human colon tumor cells, pilot screen (AID 823;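 active = cell viability at or below a set limit in both duplicate runs, the limit being the all-compound median minus 4 SD, cut at about 23% in these data, passing the limit was not always enough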;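 note: 0% = wells killed by 20 µM Hyamine and 100% = untreated DMSO cell wells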); conditions: HCT116 beta-catenin knockout viability, CellTiter-Glo, 60 h; at 10 µM; stronger effect = lower value
[13] = viability of PTEN-null HCT116 cells – cell-based, HCT116 clonal line, CellTiter-Glo, pilot screen (AID 824;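 active = viability at or below 27.92% in each of two runs, the all-compound median minus 4 SD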;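 note: 0% = 20 µM Hyamine control and 100% = vehicle cell control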); conditions: HCT116 PTEN-deleted viability, 60 h, at 10 µM, stronger effect = lower value
[14] = RAM pathway blockade in budding yeast – dse1pr::URA3 reporter, 5-FOA selection, pilot screen (AID 869;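 active = inhibition over a set limit, the all-compound mean plus 3 SD, in both replicate runs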;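 note: 0% = DMSO wells with no growth and 100% = 10 µM 1-NA-PP1 with full growth; RAM network block rescues cells from 5-FOA so hits raise OD615 growth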); conditions: S. cerevisiae dse1pr::URA3 5-FOA growth, OD615, 2 d; at 10 µM; stronger effect = higher value; strain carries analog-sensitive mutant Cbk1 kinase
[15] = RAM signaling pathway blockade in yeast – S. cerevisiae, Pdr1DBD-CYC8 efflux-inhibited sensitized strain, primary screen (AID 1298;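 active = RAM network inhibition above 8.4% in each of two replicates, 3 SD over the compound average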;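 note: 0% = DMSO untreated cells without growth and 100% = 10 µM 1-NA-PP1 full growth; higher means more yeast growth rescued from 5-FOA killing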); conditions: S. cerevisiae cbk1-as DSE1-URA3 strain, 5-FOA growth OD615, 2 d; at 50 µM; stronger effect = higher value
[16] = H69AR cells + 2 uM doxorubicin, measured here: viability with 2 uM doxorubicin, stronger effect = lower value
[17] = H69AR cells, compound alone cytotoxicity

O=C(CSc1nnc2ccccn12)c1ccccc1
inactive: Her2 level [2] 88% | viability [3] 99% | viability [4] 88.8% | viability [5] 94.5% | differential viability (reversal) ([6]; H69AR cells + 2 uM doxorubicin) 14.1% | inhibition [7] -4.27% | inhibition [8] -3.44% | growth inhibition [9] -13.8% | growth inhibition [10] -10.6% | viability increase [11] 0.47% | viability [12] 109% | viability [13] 102% | inhibition [14] 1.23% | RAM network inhibition [15] 2.3%
99%: viability [1]
94.5%: viability [6, 17]
80.3%: viability [6, 16]

COc1ccc(CC(=O)NCc2nnc(SCC(=O)Nc3nccs3)n2-c2ccccc2)cc1
99.5%: viability [1]
93.9%: viability [6, 16]
inactive: Her2 level [2] 98% | viability [3] 99.5% | viability [4] 98.4% | viability [5] 96.6% | differential viability (reversal) ([6]; H69AR cells + 2 uM doxorubicin) 2.73% | inhibition [7] -4.4% | inhibition [8] -3.67% | growth inhibition [9] -3.97% | growth inhibition [10] 7.4% | viability increase [11] -1.27% | viability [12] 102% | viability [13] 96.7% | inhibition [14] 1.48% | RAM network inhibition [15] 6.87%
96.6%: viability [6, 17]

CC(OC(=O)C1CC=CCC1C(N)=O)C(Cl)=C(Cl)Cl (stereo not given)
88%: viability [1]
86.5%: viability [6, 16]
inactive: Her2 level [2] 105% | viability [3] 88% | viability [4] 80.8% | viability [5] 93.7% | differential viability (reversal) ([6]; H69AR cells + 2 uM doxorubicin) 7.14% | inhibition [7] 6.1% | inhibition [8] 1.31% | growth inhibition [9] -2.97% | growth inhibition [10] -1.67% | viability increase [11] 0.52% | viability [12] 103% | viability [13] 105% | inhibition [14] 0.055% | RAM network inhibition [15] 2.45%
93.7%: viability [6, 17]

Cc1cc(C)n(-c2cc(N3CCOCC3)ncn2)n1
91.7%: viability [6, 17]
inactive: Her2 level [2] 90.5% | viability [3] 101% | viability [4] 93.2% | viability [5] 91.7% | differential viability (reversal) ([6]; H69AR cells + 2 uM doxorubicin) 2.58% | inhibition [7] -3.47% | inhibition [8] 3.67% | growth inhibition [9] -3.3% | growth inhibition [10] 12.9% | viability increase [11] -1.2% | viability [12] 93% | viability [13] 93.1% | inhibition [14] 0.035% | RAM network inhibition [15] 2.04%
101%: viability [1]
89.1%: viability [6, 16]

Cc1ccccc1NC(=O)C1CCCN(S(=O)(=O)c2cccc3cccnc23)C1 (stereo not given)
inactive: Her2 level [2] 96.5% | viability [3] 90.5% | viability [4] 94.6% | viability [5] 93.2% | differential viability (reversal) ([6]; H69AR cells + 2 uM doxorubicin) 0.99% | inhibition [7] -1.73% | inhibition [8] -5.25% | growth inhibition [9] -13.1% | growth inhibition [10] -16.6% | viability increase [11] -2.23% | viability [12] 82.1% | viability [13] 81.2% | inhibition [14] 3.01% | RAM network inhibition [15] 1.93%
90.5%: viability [1]
92.2%: viability [6, 16]
93.2%: viability [6, 17]

COc1ccc(N2CCN(CCNC(=O)CCS(=O)(=O)c3cccc4nsnc34)CC2)cc1
inactive: Her2 level [2] 97% | viability [3] 90% | viability [4] 99.9% | viability [5] 103% | differential viability (reversal) ([6]; H69AR cells + 2 uM doxorubicin) 11.1% | inhibition [7] -6.58% | inhibition [8] -0.16% | growth inhibition [9] 0.45% | growth inhibition [10] 4.11% | viability increase [11] -1.51% | viability [12] 98.5% | viability [13] 95.2% | inhibition [14] 0.835% | RAM network inhibition [15] 5.62%
91.6%: viability [6, 16]
103%: viability [6, 17]
90%: viability [1]

CCCCn1c(CN2CCN(c3ccccc3)CC2)nc2c1c(=O)n(C)c(=O)n2C
85.6%: viability [6, 17]
89%: viability [1]
66.4%: viability [6, 16]
inactive: Her2 level [2] 105% | viability [3] 89% | viability [4] 85.7% | viability [5] 85.6% | differential viability (reversal) ([6]; H69AR cells + 2 uM doxorubicin) 19.2% | inhibition [7] -2.27% | inhibition [8] -3.67% | growth inhibition [9] -4.55% | growth inhibition [10] 1.55% | viability increase [11] -3.11% | viability [12] 36.1% | viability [13] 65.2% | inhibition [14] 0.475% | RAM network inhibition [15] 2.8%

Cc1noc(/C=C/N(C)C)c1S(=O)(=O)N1CCc2ccccc21
inactive: Her2 level [2] 106% | viability [3] 99% | viability [4] 67.4% | viability [5] 75.7% | differential viability (reversal) ([6]; H69AR cells + 2 uM doxorubicin) -20.2% | inhibition [7] 0.13% | inhibition [8] -3.83% | growth inhibition [9] -22.4% | growth inhibition [10] -28.7% | viability increase [11] -6.84% | viability [12] 84.4% | viability [13] 68.7% | inhibition [14] 1.65% | RAM network inhibition [15] 10%
75.7%: viability [6, 17]
95.9%: viability [6, 16]
99%: viability [1]

CCOC(=O)C1=C(C)N(C)C(=O)NC1c1ccccc1OC (stereo not given)
175%: viability [6, 17]
97%: viability [1]
inactive: Her2 level [2] 88% | viability [3] 97% | viability [4] 88.2% | viability [5] 175% | differential viability (reversal) ([6]; H69AR cells + 2 uM doxorubicin) 64.2% | inhibition [7] -8.24% | inhibition [8] 2.46% | growth inhibition [9] -4.28% | growth inhibition [10] -3.44% | viability increase [11] 0.16% | viability [12] 97.9% | viability [13] 93.4% | inhibition [14] 0.97% | RAM network inhibition [15] 2.01%
110%: viability [6, 16]

CC1=C(C(=O)OC(C)C)C(c2cccc(F)c2)n2ncnc2N1 (stereo not given)
90.7%: viability [6, 17]
91.7%: viability [6, 16]
inactive: Her2 level [2] 112% | viability [3] 103% | viability [4] 101% | viability [5] 90.7% | differential viability (reversal) ([6]; H69AR cells + 2 uM doxorubicin) -1.02% | inhibition [7] 0.27% | inhibition [8] 3.83% | growth inhibition [9] -7.79% | growth inhibition [10] -4.85% | viability increase [11] 0.62% | viability [12] 103% | viability [13] 100% | inhibition [14] 1.74% | RAM network inhibition [15] 5.32%
103%: viability [1]
